Experimental data from PubChem BioAssay AID1347420 (Sanford-Burnham Center for Chemical Genomics, 2020).
The whole screen tested about 1,300 compounds, of which about 980 (75%) were called active. Roughly 4% stayed inconclusive and do not appear here. This is one part of the list. Unmarked numbers belong to inactive results.

Target: Sulfhydryl oxidase 1 (Homo sapiens) (UniProt O00391)
Assay: QSOX1 enzyme inhibitors, primary screen, biochemical, HyperBlu H2O2 luminescence, HTS (AID 1347420); further: values above 100% were filed as inconclusive
Conditions: recombinant QSOX1, HyperBlu H2O2 luminescence; at 12.5 µM; active compounds read high; active = any value above zero

Sulfhydryl oxidase 1 (Homo sapiens), sequence (O00391 whole entry, looked up): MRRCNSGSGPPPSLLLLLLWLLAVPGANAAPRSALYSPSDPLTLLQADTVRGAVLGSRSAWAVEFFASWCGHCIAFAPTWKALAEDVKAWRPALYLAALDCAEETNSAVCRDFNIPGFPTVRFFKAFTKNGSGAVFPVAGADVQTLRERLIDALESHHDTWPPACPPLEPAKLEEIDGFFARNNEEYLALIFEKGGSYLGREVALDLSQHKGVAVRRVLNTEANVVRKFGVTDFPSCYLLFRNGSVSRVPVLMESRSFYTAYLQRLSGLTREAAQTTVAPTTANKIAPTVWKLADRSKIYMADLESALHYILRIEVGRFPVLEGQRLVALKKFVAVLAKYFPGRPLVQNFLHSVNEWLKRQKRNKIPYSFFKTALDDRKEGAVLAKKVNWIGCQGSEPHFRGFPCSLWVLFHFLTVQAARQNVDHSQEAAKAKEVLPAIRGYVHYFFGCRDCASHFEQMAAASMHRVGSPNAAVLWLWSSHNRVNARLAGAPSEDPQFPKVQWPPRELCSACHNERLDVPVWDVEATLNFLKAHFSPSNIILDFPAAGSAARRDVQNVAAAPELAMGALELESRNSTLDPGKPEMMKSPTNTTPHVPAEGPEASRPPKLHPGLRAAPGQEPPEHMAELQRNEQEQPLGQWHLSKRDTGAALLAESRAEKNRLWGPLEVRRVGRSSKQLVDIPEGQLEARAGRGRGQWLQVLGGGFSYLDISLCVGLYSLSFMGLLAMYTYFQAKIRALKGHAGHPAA

SMILES	inhibition
C=CC(N)CCC(=O)O (centres undefined)	-9.5%
CCN(CC)CCCCCCCCOC(=O)c1cc(OC)c(OC)c(OC)c1	17.3% (active)
CNCCNS(=O)(=O)c1cccc2cnccc12	3.8% (active)
CNCC(O)c1ccc(O)c(O)c1 (centres undefined)	39.2% (active)
CN1CCc2cc(Cl)c(O)cc2[C@@H](c2ccccc2)C1	35.8% (active)
CN(C)CCC=C1c2ccccc2C=Cc2ccccc21	-6.8%
O=C(O)c1cccnc1C(=O)O	5.1% (active)
N[C@H](C(=O)O)[C@H](Cc1ccccc1)C(=O)O	4.3% (active)
O=C1Nc2ccc(I)cc2/C1=C/c1cc(Br)c(O)c(Br)c1	97.8% (active)
O=c1cc(-c2ccccc2F)[nH]c2cc3c(cc12)OCO3	6.4% (active)
CCCCOc1cc(CC2CNC(=O)N2)ccc1OC (centres undefined)	2.2% (active)
CNCCCC1c2ccccc2C=Cc2ccccc21	3.6% (active)
OCc1ccc(-c2nn(Cc3ccccc3)c3ccccc23)o1	0.6% (active)
NNCCc1ccccc1	9.9% (active)
S=C(S)N1CCCC1	86.2% (active)
Cc1ccc2nc(CN(CCN(Cc3nc4ccc(C)cc4[nH]3)Cc3nc4ccc(C)cc4[nH]3)Cc3nc4ccc(C)cc4[nH]3)[nH]c2c1	-0.7%
OCC1NCC(O)C(O)C1O (centres undefined)	14.4% (active)
NS(=O)(=O)c1cc2c(cc1Cl)NC(C1CC3C=CC1C3)NS2(=O)=O (centres undefined)	44.4% (active)
Cc1ccc2c(c1)C(N1CCN(C)CC1)=Nc1cccnc1N2	42.7% (active)
NC1(C(=O)O)CC1	0.9% (active)
CC(=O)SC1CC2=CC(=O)CC[C@]2(C)C2CC[C@@]3(C)C(CC[C@@]34CCC(=O)O4)C12 (some centres undefined)	5.4% (active)
Cc1cccc(-c2[nH]c(C(C)(C)C)nc2-c2ccc3nccnc3c2)n1	-12.5%
COc1ccc2c(c1)CCC1C2CC[C@@]2(C)C1CC[C@@H]2NCCCCCCN1C(=O)C=CC1=O (some centres undefined)	7.6% (active)
COc1cc(C(O)CO)ccc1O (centres undefined)	13.7% (active)
NCCCNCCCCNCCCN	19.3% (active)
Cc1ccc(S(=O)(=O)N[C@@H](Cc2ccccc2)C(=O)CCl)cc1	4% (active)

SMILES	inhibition
NCCNC(=O)c1ncsc1-c1cccc(F)c1	-11.5%
Nc1nc2ccc(Cl)cc2c2nc(-c3ccco3)nn12	27.7% (active)
COc1ccc2c(c1)CCC1C2CC[C@@]2(C)C1CC[C@@H]2NCCCCCCN1C(=O)CCC1=O (some centres undefined)	8.2% (active)
NC(C(=O)N[C@@H]1C(=O)N2C(C(=O)O)=C(Cl)CS[C@H]12)c1ccccc1 (some centres undefined)	23.8% (active)
NC1C=CC=C(C(=O)O)C1 (centres undefined)	21.6% (active)
CCN(CC)CCCN(c1ccccc1)C1Cc2ccccc2C1	94.2% (active)
CN1CCc2cc(NC(=O)Nc3cccnc3)ccc21	16.5% (active)
O=c1onc2cnc3ccccc3n12	6.8% (active)
NC1CCN(c2cccc(Cl)n2)CC1	4.2% (active)
CC(C)c1cccc(C(C)C)c1N1C(=O)c2ccc(O)cc2C1=O	-98.1%
O=[N+]([O-])c1cccc2cn[nH]c12	16.8% (active)
NC(N)=NC(=O)c1nc(Cl)c(N)nc1N	20.2% (active)
CC(C)NC[C@H](O)COc1cccc2[nH]ccc12	12.2% (active)
Oc1ccc(C2CNCc3sccc32)cc1O (centres undefined)	68.4% (active)
Cc1nc2sccn2c(=O)c1CCN1CCC(=C(c2ccc(F)cc2)c2ccc(F)cc2)CC1	7.1% (active)
CC[C@H]1CN2CCc3cc(OC)c(OC)cc3[C@@H]2C[C@@H]1C[C@H]1NCCc2cc(OC)c(OC)cc21	13% (active)
CNC1(C)C2CCC(C2)C1(C)C (centres undefined)	-4.4%
O=C(O)C1CCCNC1 (centres undefined)	13.4% (active)
C[C@]12CC[C@@H]3c4ccc(O)cc4CC[C@H]3[C@@H]1CC[C@@H]2O	24.6% (active)
Cc1nc2ccccn2c(=O)c1CCN1CCC(C(=O)c2ccc(F)cc2)CC1	5.5% (active)
Cn1cc(C(F)(F)F)nc1-c1ccc(OCC(O)CNCCOc2ccc(O)c(C(N)=O)c2)cc1 (centres undefined)	45.1% (active)
C=CCNc1ncnc2ccc(Br)cc12	12.6% (active)
CN1C2CC(OC(=O)[C@H](CO)c3ccccc3)CC1C1OC12 (some centres undefined)	10.8% (active)
N#C/C(=C\c1ccc(-c2cc(Cl)ccc2Cl)o1)C(=O)Nc1cccc2ncccc12	6.8% (active)
NC(=O)OCC(COC(N)=O)c1ccccc1	6.4% (active)
CC(C)(C=O)Cc1cc(C(C)(C)C)c(O)c(C(C)(C)C)c1	2.8% (active)

SMILES	inhibition
C[C@](N)(Cc1ccc(O)cc1)C(=O)O	2.9% (active)
CN/C(=C\[N+](=O)[O-])NCCSCc1ccc(CN(C)C)o1	14.5% (active)
CCCCS(=N)(=O)CCC(N)C(=O)O (centres undefined)	-11.1%
COc1cc(/C=C(\C#N)C(=O)Nc2nnc(C(F)(F)F)s2)ccc1OCc1ccc(C(F)(F)F)cc1C(F)(F)F	-0.4%
CN1C2CCC1CC(OC(=O)c1c[nH]c3ccccc13)C2 (centres undefined)	8.4% (active)
NCCCC(=O)O	25.9% (active)
COC(=O)C1=CO[C@@H](O)[C@@H]2C(CO)=CC[C@H]12	16.3% (active)
O=c1[nH]cnc2[nH]ncc12	19.2% (active)
NC(=O)c1cccc(N)c1	19% (active)
CC12CC3CC(C)(C1)CC(N)(C3)C2	-1.7%
O=C1CCC(c2ccc(-n3ccnc3)cc2)=NN1	10% (active)
NCCCCCC(=O)O	40% (active)
Nc1nc(N)c2nc(-c3ccccc3)c(N)nc2n1	-11.2%
O=C(O)/C=C/c1ccc(O)c(O)c1	74.3% (active)
CCOC(=O)N1CCN(/[N+]([O-])=N/Oc2ccc([N+](=O)[O-])cc2[N+](=O)[O-])CC1	73.3% (active)
CC1(C)CCC(NC(=O)[C@@H](N)CCC(=O)O)CC1	8.5% (active)
N[C@H]1CONC1=O	3.7% (active)
COc1cc2c(cc1OC)-c1cc(=Nc3c(C)cc(C)cc3C)n(C)c(=O)n1CC2	4.4% (active)
O=S(=O)(c1cccc2c(I)cccc12)N1CCCNCC1	6% (active)
CN1C2CCCC1CC(NC(=O)c1nn(C)c3ccccc13)C2 (centres undefined)	8.4% (active)
c1ccc(C(NCCNC(c2ccccc2)c2ccccc2)c2ccccc2)cc1	7.6% (active)
CCCCCCC(=O)OC1CC(C)(C)NC(C)(C)C1	-7.9%
CC(=O)O[C@H]1CC2(C)[C@@H](C[C@@H](O)[C@H]3[C@@]4(C)CC[C@@H](O)[C@@H](C)[C@@H]4CC[C@@]32C)/C1=C(/CCC=C(C)C)C(=O)O (some centres undefined)	15.9% (active)
O=C(O)C1=CC(=C(c2ccc(O)c(C(=O)O)c2)c2ccc(O)c(C(=O)O)c2)C=CC1=O	42.3% (active)
COc1ccc(/C=C2\COc3ccc(C)cc3C2=O)cc1O	75.9% (active)
CC(=O)c1ccc(S(=O)(=O)NC(=O)NC2CCCCC2)cc1	-1.5%

SMILES	inhibition
CCN1CCCC1CNC(=O)c1cc(S(N)(=O)=O)ccc1OC (centres undefined)	-11.2%
CN1C2CCC1CC(OC(c1ccccc1)c1ccccc1)C2 (centres undefined)	7.5% (active)
CC(C)(Oc1ccc(C2CC2(Cl)Cl)cc1)C(=O)O (centres undefined)	-2.9%
NS(=O)(=O)C1=[C+]C=[C+]c2c1c([N+](=O)[O-])cc1nc([O-])c([O-])nc21	79% (active)
C[N+](C)(C)CCOP(=O)(O)OP(=O)([O-])OC[C@H]1O[C@@H](n2ccc(N)nc2=O)C(O)[C@H]1O (some centres undefined)	20.6% (active)
O=C(O)C1=CCCN(CCON=C(c2ccccc2)c2ccccc2)C1	-7.5%
CCCCCC(O)CCCC(=O)O (centres undefined)	-0.3%
Nc1ccn([C@@H]2O[C@H](CO)[C@@H](O)C2O)c(=O)n1 (some centres undefined)	-7%
NC(=O)c1ccccc1	-9.9%
COc1ccccc1N1CCN(CCCNc2cc(=O)n(C)c(=O)n2C)CC1	22% (active)
CCCN(CC1CC1)c1nc(C)nc(Nc2c(Cl)cc(Cl)cc2Cl)c1Cl	3.7% (active)
O=C1N=C(O)C(c2ccccc2)(c2ccccc2)N1	-13.4%
Brc1c(NC2=NCCN2)ccc2nccnc12	21.8% (active)
c1ccc([C@H]2CN3CCSC3=N2)cc1	10.2% (active)
O=C1C(SCCO)=C(SCCO)C(=O)c2ccccc21	66.7% (active)
CC(C)NCC(O)COc1ccc(CCOCC2CC2)cc1 (centres undefined)	11.4% (active)
CN1CCN(C2Cc3ccccc3Sc3ccc(Cl)cc32)CC1 (centres undefined)	1.9% (active)
Nc1ncnc2nc(-c3ccc(N4CCOCC4)nc3)cc(-c3cccc(Br)c3)c12	-3%
OC(CN1CCC(Cc2ccc(F)cc2)CC1)c1ccc(Cl)cc1 (centres undefined)	1.3% (active)
O=C(NCCN1CCOCC1)c1ccc(Cl)cc1	5.4% (active)
CN(C)CCOC(=O)COc1ccc(Cl)cc1	2.2% (active)
COc1ccc(/C=C/C(=O)Nc2ccccc2C(=O)O)cc1OC	4.9% (active)
COC(=O)c1c(C)[nH]c(C)c1C(=O)c1ccccc1Cc1ccccc1	-0.5%
Nc1nc(Cl)nc2c1ncn2[C@@H]1O[C@H](CO)[C@H](O)C1O (some centres undefined)	13.7% (active)
CC(C)(C)C(=O)Oc1ccc(S(=O)(=O)Nc2ccccc2C(=O)NCC(=O)O)cc1	18.6% (active)
COc1cc(N)c(Cl)cc1C(=O)OCCN1CCCCC1	-7.9%
